# From PubChem BioAssay
# Only a selection was taken, and hits are over-represented in it overall.
# CapD inh – blocks the Bacillus anthracis CapD enzyme. purified CapD enzyme, fluorescence intensity read-out; hits give low values. z-score (test concentration not listed). 140,000 compounds, 0.23% hits; in the data active means z-score mostly below about -2.9, no sharp cut-off; inactive means mostly above about -1.9
# Hits are given with their value; 0 = inactive.
SMILES,CapD inh
COc1ccc(/C=C/C(=O)C2(O)CCCCC2)cc1OC,-4.5
Cc1c(C#N)sc2ccccc12,0
N#Cc1cnn(-c2c(Cl)cc(C(F)(F)F)cc2Cl)c1N,0
Cn1nc(OCC(=O)NC(C)(C)C)cc1C(F)(F)F,0
CC(=O)N1CCc2cccc(NC(=O)c3ccc(C(F)(F)F)cc3)c21,0
COc1ccc(C2=NN(S(=O)(=O)c3ccccc3)C(c3ccccc3Cl)C2)cc1OC (configuration not stated),0
CN1C(=O)/C(=C/c2ccc(I)o2)C(=O)NC1=S,-9.7
CCOC(=O)c1cnc2cc(C)nn2c1C,0
Cc1c(Cc2c(Cl)cccc2Cl)c(=O)ccn1CCc1ccccc1,0
COc1ccc2oc(/C=C/N(C)C)c(C(=O)c3ccc(Br)cc3)c2c1,-3.3
O=C(O)c1cc(C=Nc2ccc(S(=O)(=O)NC3NC=CS3)cc2)c2c(c1)COCO2 (configuration not stated),-5.2
O=C(NCc1ccco1)C1c2ccccc2Oc2ccccc21,0
O=C(O)c1nccnc1C(=O)NC(c1ccccc1)c1ccccc1,0
COc1ccc(C(=O)Nc2cc(C(C)=O)c(/C=C/N(C)C)oc2=O)cc1,0
CCCC(CCC)C(=O)Nc1ccccc1,0
C=C(C)Cn1c(SCC(C)O)nc2c1c(=O)[nH]c(=O)n2C (configuration not stated),0
Cc1ccc(N2C(=O)CC2(C(=O)NC2CCCCC2)c2ccccc2F)cc1 (configuration not stated),0
CCCNC(=O)Cc1ncn[nH]1,0
CN(C)/C=C/C(=O)c1cccc(C(F)(F)F)c1,0
CCN(CC)c1ccc2cc(C(N)=O)c(=Nc3ccc(C(F)(F)F)cc3)oc2c1,0
CN(C)/C=C1\Cc2ccccc2C1=O,0
O=C1NC(=S)NC(=O)C1=Cc1ccc(Sc2nc3ccccc3s2)c([N+](=O)[O-])c1,0
Cc1cc(-c2onc(C)c2C(=O)Sc2c(Cl)cccc2Cl)no1,0
CN1/C(=C\C=Nc2ccc(C(=O)O)cc2)C(C)(C)c2ccccc21,-3.2
CCc1ccc(NC(=O)C2NC(=O)CC2c2ccccc2)cc1 (configuration not stated),0
SMILES,CapD inh
O=C(O)CCN1C(=O)/C(=C\c2ccccc2)SC1=S,0
CCOC(=O)c1c(NC(=O)Cn2cnc([N+](=O)[O-])n2)sc2c1CCC2,0
O=C(Oc1ccc(N(C(=O)c2ccccc2)S(=O)(=O)c2cccs2)cc1)c1ccccc1,0
O=C1Nc2ccc(Br)cc2/C1=N/N1C(=O)C(O)=CC1(O)c1ccccc1 (configuration not stated),-4.1
CN(C)/C=C/C(=O)c1ccc2c(c1)CCO2,-6.1
CN(C)/C=C1\CCCc2ccccc2C1=O,-4.1
O=C(ON1C(=O)CCC1=O)c1ccc(Br)o1,-5.7
C=CCN1C(=O)NC(=O)/C(=C/c2ccco2)C1=O,0
COc1ccc(CN2C(=O)c3ccccc3C2=O)cc1,0
O=C1CC(c2ccccc2)CC2=C1C(c1ccccc1)Nc1ccccc1N2 (configuration not stated),0
O=C1CCCC2=C1C(c1ccco1)c1c([nH]n(-c3ccccc3)c1=O)N2 (configuration not stated),0
O=C(CCCC(=O)c1ccccc1)Nc1ccc(Cl)cn1,0
CSc1sc(C(=O)/C=C/N(C)C)c(-c2cccs2)c1C#N,0
CCO/C=C1/SC(=S)N(CCc2ccc(Cl)cc2)C1=O,0
CC(C)N1CCc2c(sc(NC(=O)CCc3ccccc3)c2C#N)C1,0
O=C(CN1C(=O)COc2ccccc21)Nc1ccc(Cl)cc1,0
Cc1ccc2c(c1)-c1sc(C(=O)Nc3ccc(F)cc3F)cc1CS2,0
CCOC(=O)c1c(C)oc2ccc(OCC(=O)c3ccc(Br)cc3)cc12,0
Cc1noc(C)c1S(=O)(=O)Nc1ccc(N2CCCCC2)cc1,0
CCC(Sc1nc2ccccc2s1)C(=O)O (configuration not stated),0
O=C1COc2ccccc2N1C(=O)c1ccc(Cl)cc1,-4.1
O=C(c1cccs1)c1cccs1,0
CN1/C(=C\C=Nc2cccc(C(=O)O)c2)C(C)(C)c2ccccc21,0
CN(C)c1ccc(C2ON2C2CCC(O)CC2)cc1 (configuration not stated),0
CN1C(=O)/C(=C/c2cn(CC(=O)N3CCCC3)c3ccccc23)C(=O)NC1=S,0
SMILES,CapD inh
N#C/C(=C\C=C\c1ccco1)C(N)=S,-12
Cc1ccc(-n2c(C)nc3cc(C(=O)O)ccc32)c(C)c1,0
CC(C(=O)Nc1ccccc1)C(=O)Nc1ccccc1,0
Cc1cc(C)n(-c2ccc(N=NC3=C(O)CCCC3=O)cc2)n1,-4.4
CCC(=O)NC1=NC(=O)/C(=C\c2cc(OC)c(OC(=O)CC)c(OC)c2)S1,0
COc1ccc(CCNC(=O)c2c[nH]c3ccc(S(=O)(=O)N4CCC5(CC4)OCCO5)cc3c2=O)cc1OC,0
CCOC(=O)c1sc2ncnc(N3CCc4ccccc4C3)c2c1C,0
Cc1c(C(=O)/C=C/N(C)C)nnn1-c1ccc(Cl)c(Cl)c1,0
CC(=O)c1ccc2c(c1)CCO2,0
Cc1oc2c(c1C(=O)NCc1ccccc1)C(=O)c1ccccc1C2=O,0
CCC(C)N1Cc2ccccc2N(CC)C1c1ccccc1F (configuration not stated),-4.3
N#Cc1cn(Cc2ccccc2)c2ccccc12,0
O=C(O)CN1C(=O)COc2ccccc21,0
